# According to PubChem BioAssay (NCATS):
# Where “and” joins values, the source holds several entries; their conditions need not be identical. Identical values can stand only once. Records with an inconclusive call do not appear. Where a call stands in place of a potency, no number is given. Calls of active or inactive are those of the source. Unless noted, calls come from the whole dose curve; as a rule, active = well fitted curve in the direction sought with a large enough effect; inconclusive = small, poorly fitted or top-dose-only effect, or another doubt; inactive = no such curve, though single readings can be large; an effect the other way counts as inactive or inconclusive. Bridge positions count the residues as written; N and C are the ends. Square brackets hold non-standard residues; d marks the D form. Peptide text beside a SMILES is read from it. * marks the point of attachment. Octanoyl(6-Me) = CCC(C)CCCCC(=O)*; Dab = NCC[CH](N)C(=O)O
# Legend:
# [1] = target: Phospholipid hydroperoxide glutathione peroxidase GPX4 (Homo sapiens) (UniProt P36969); assay: Primary qHTS Assay for Inhibitors of Recombinant Selenoprotein Glutathione Peroxidase 4 (GPX4) (AID 1845192); note: nearly all actives have a fitted effect of over 65% in size; note: potency is the fitted concentration of half-maximal effect
# In short: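 Steps: GPX4 plus compound, 30 min RT; add GR/GSH/NADPH master mix; start with cumene hydroperoxide; read 340/450 nm fluorescence at 0 and 15 min. Finals were 200 nM GPX4, 1 mM GSH, 0.5 mM CHP, 0.5 mM NADPH, 100 nM GR.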
# [2] = target: Glutathione peroxidase 1 (Homo sapiens) (UniProt P07203); assay: Primary qHTS Assay for Inhibitors of Recombinant Selenoprotein Glutathione Peroxidase 1 (GPX1) (AID 1845191); note: nearly all actives have a fitted effect of over 65% in size
# In short: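 GR-coupled readout: NADPH consumption tracked by fluorescence, ex 340/em 450 nm, at t=0 and after 15 min at RT. Final mix 10 nM GPX1, 1 mM GSH, 0.5 mM CHP, 0.5 mM NADPH, 100 nM GR, 0.01% BSA, following 30 min enzyme–compound preincubation.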
# [3] = Cell Viability - N2a (AID 540); conditions: N2a mouse neuroblastoma cell viability; activity change, negative = cytotoxicity: at 92.2 µM (top of the series); note: nearly all actives have a fitted effect of over 45% in size
# In short: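 In this qHTS cytotoxicity screen, ATP-dependent luciferase luminescence reports viable N2a cells after a 40 hr compound exposure in complete culture medium. Potencies are AC50 values from standard Hill equation fits.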
# [4] = Cell Viability - SH-SY5Y (AID 544); note: nearly all actives have a fitted effect of over 55% in size
# In short: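 Quantitative HTS in SH-SY5Y neuroblastoma cells, 40 hr treatment at 37 °C, ATP content by luciferase luminescence; AC50 from Hill fits.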
# [5] = Cell Viability - Renal Proximal Tubule (AID 545); conditions: renal proximal tubule cells viability, primary cells of rat origin; at 91.7 µM (top of the series); note: nearly all actives have a fitted effect of over 40% in size
# In short: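 Rat renal proximal tubule primary cells, 1000/well, exposed to compounds for 40 hr at 37 °C in complete medium; cellular ATP read by CellTiter-Glo luminescence. AC50 from concentration-response fitted with standard Hill equation.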
# [6] = Cell Viability - Mesenchymal (AID 546); conditions: mesenchymal cells viability, qHTS; activity change, negative = cytotoxicity: at 91.7 µM (top of the series);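 note: cells exposed to compound for 40 hours before reading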
# In short: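 Human renal mesenchymal cells (glomerulus-derived), 1000 cells/well, 5 hr 37 °C pre-incubation; compound 40 hr, 37 °C; CellTiter-Glo, 20 min RT; luminescence; AC50 via Hill equation.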
# [7] = Cellular Toxicity (caspase-3) HepG2 (AID 654);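 note: cells exposed to compound for 16 hours before reading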
# In short: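 Concentration-response AC50 values reflect caspase-3/7 induction in HepG2 cells after 16 hours of compound exposure, quantified by luminescence from liberated aminoluciferin and referenced to 100 uM tamoxifen as full stimulation.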
# [8] = Cellular Toxicity (caspase-3) HUV-EC-C (AID 656)
# In short: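 HUV-EC-C cells (1000/well) in complete medium, compound-treated 16 h at 37 °C; caspase-3/7 activity read by Caspase-Glo 3/7 luminescence. Normalized to DMSO (basal) and 100 uM tamoxifen (100%); AC50 from Hill-equation concentration-response fits.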
# [9] = Cellular Toxicity (caspase-3) BJ (AID 658)
# In short: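 qHTS, BJ fibroblasts, 1000 cells/well; 5 hr preincubation, 16 hr compound, 37 °C; Caspase-Glo 3/7 reagent, 1 hr RT; luminescence. DMSO = 0%, 10 uM staurosporine = 100%. Hill-equation AC50.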
# [10] = Cellular Toxicity (caspase-3) MRC-5 (AID 659)
# In short: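 MRC-5 fibroblasts, 1500/well; 16 h cpd, 37 °C; Caspase-Glo 3/7, 1 h RT; lumi read. Norm: DMSO = 0%, 10 uM staurosporine = 100%. Hill-fit AC50 from qHTS conc-response.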
# [11] = Cellular Toxicity (caspase-3) Mesangial (AID 660);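 note: cells exposed to compound for 16 h before the caspase read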
# In short: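 AC50 values come from Hill-equation fits of caspase 3/7 activation, measured as Caspase-Glo luminescence in human glomerular mesangial cells exposed to compound for 16 h at 37 °C; 100% set by 100 uM tamoxifen.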
# [12] = Cellular Toxicity (caspase-3) Hek293 (AID 664);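 note: cells exposed to compound for 16 h at 37 °C before readout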
# In short: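 Apoptosis readout: Caspase-Glo 3/7 signal in human HEK293 cells following 16-hour compound incubation. Responses scaled between DMSO baseline and 100 uM tamoxifen.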
# [13] = Cellular Toxicity (caspase-3) N2a (AID 665);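 note: compound exposure lasted 16 h at 37 °C before readout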
# In short: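 Concentration-response qHTS: compound-induced caspase-3/7 luminescence in N2a cells (16 h, 37 °C), relative to DMSO and 10 uM staurosporine controls; AC50 obtained using the standard Hill equation.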
# [14] = qHTS Assay for Identification of Small Molecule Inducers of Hypoxia Response (AID 2120; active = well fitted curve in the direction sought with a large enough effect in the signal ratio, with a control signal flat, not every such curve was filed as active; the % refers to the signal ratio)
# In short: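 HRE-bla ME-180, 2500 cells/well, 0.5% dialyzed FBS medium; cpd titration, 17 h 37 degrees C; CCF4 2.5 h RT; Ex 405, Em 460/530 ratio -> %Activity, AC50.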
# [15] = qHTS assay for small molecule antagonists of retinoid X receptor alpha signaling (AID 588546; active = well fitted inhibition curve with a large enough effect in the signal ratio, with a control signal flat, not every such curve was filed as active; the % refers to the signal ratio;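 note: cells stimulated with 9-cis-retinoic acid as agonist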); conditions: HEK293T RXRa-UAS-bla, beta-lactamase ratio, antagonist mode; measured here: W530 green channel, cytotoxicity proxy
# In short: (§1)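 Beta-lactamase reporter inhibition, read as CCF4 fluorescence ratio (ex 405, em 460/530 nm) after 2 h at RT. HEK293T UAS-bla cells, 2500/well, were stimulated with 9-cis-RA at 500 or 100 nM final alongside test compound for 18 h at 37 C.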
# [16] = target: Retinoic acid receptor RXR-alpha (Homo sapiens) (UniProt P19793); assay: as above; conditions: HEK293T RXRa-UAS-bla, beta-lactamase ratio, antagonist mode
# In short: as §1
# [17] = qHTS assay for environmental chemicals that activate the Aryl hydrocarbon Receptor (AhR) signaling pathway (AID 651777); conditions: 1A2-DRE human hepatoma cells, luciferase, 24 h; activation: stronger effect = higher value; note: nearly all actives have a fitted effect of over 15% in size
# In short: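 1A2-DRE human hepatoma reporter line; 1,200 cells/well; cmpd or DMSO 24 h, 37 C/5% CO2; One-Glo 30 min RT; luciferase lum.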
# [18] = target: Peroxisome proliferator-activated receptor alpha (Homo sapiens) (UniProt Q07869); assay: qHTS assay for small molecule agonists of the peroxisome proliferator-activated receptor alpha (PPARalpha) signaling pathway (AID 651778); conditions: PathHunter PPARalpha complementation, chemiluminescence, 6 h; max response: stronger effect = higher value
# In short: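 Enzyme-fragment complementation assay in which ligand-bound PPARalpha translocates and forms an active enzyme that generates chemiluminescence. Cells were plated overnight, exposed to compound for 6 hr at 37 C, and then given detection reagent for 60 min at room temperature.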
# [19] = qHTS assay for cell viability of HEK293 cells (AID 743288); conditions: ATP luminescence (CellTiter-Glo), 18 h; max response: stronger effect = lower value; note: nearly all actives have a fitted effect of over 50% in size
# In short: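 Steps: plate 2,000 parental HEK293 cells per well; incubate ≥5 h, 37 C; add compounds in DMSO; incubate 18 h, 37 C; add CellTiter-Glo; wait 30 min at room temperature; read luminescence.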
# [20] = qHTS assay for cell viability of the p53RE-bla HCT-116 cell line (AID 743292); note: nearly all actives have a fitted effect of over 55% in size
# In short: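 HCT-116 p53RE-bla cells seeded 4,000/well; 5 h at 37 C; compound (DMSO) added; 16 h at 37 C; CellTiter-Glo added, 30 min RT; luminescence read.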
# Chain of Phospholipid hydroperoxide glutathione peroxidase GPX4 (Homo sapiens) (P36969 whole entry, looked up): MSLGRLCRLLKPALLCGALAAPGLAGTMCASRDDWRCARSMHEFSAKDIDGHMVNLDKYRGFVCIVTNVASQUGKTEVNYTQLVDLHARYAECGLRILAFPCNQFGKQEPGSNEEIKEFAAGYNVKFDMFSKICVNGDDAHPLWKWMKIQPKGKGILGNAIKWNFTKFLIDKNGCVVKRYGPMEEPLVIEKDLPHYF
# Chain of Glutathione peroxidase 1 (Homo sapiens) (P07203 whole entry, looked up): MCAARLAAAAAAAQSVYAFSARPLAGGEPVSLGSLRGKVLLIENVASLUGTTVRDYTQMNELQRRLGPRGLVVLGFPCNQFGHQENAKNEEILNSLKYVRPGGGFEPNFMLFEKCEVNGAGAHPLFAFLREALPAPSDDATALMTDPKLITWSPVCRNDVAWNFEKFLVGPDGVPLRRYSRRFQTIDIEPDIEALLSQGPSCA
# Chain of Retinoic acid receptor RXR-alpha (Homo sapiens) (P19793 whole entry, looked up): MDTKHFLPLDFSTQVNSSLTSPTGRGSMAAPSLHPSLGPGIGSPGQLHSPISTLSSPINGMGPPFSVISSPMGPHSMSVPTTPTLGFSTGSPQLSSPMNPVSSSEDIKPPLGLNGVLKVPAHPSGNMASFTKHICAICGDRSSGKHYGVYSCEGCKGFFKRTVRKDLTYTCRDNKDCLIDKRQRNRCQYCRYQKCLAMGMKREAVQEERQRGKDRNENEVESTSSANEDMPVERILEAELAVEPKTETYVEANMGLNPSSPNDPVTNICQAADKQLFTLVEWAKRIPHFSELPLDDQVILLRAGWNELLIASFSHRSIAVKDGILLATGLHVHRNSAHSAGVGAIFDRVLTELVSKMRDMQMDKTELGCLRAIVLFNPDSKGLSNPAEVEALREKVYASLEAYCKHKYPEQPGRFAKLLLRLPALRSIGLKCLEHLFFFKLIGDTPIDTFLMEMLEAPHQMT
# Chain of Peroxisome proliferator-activated receptor alpha (Homo sapiens) (Q07869 whole entry, looked up, the tested form may be a part): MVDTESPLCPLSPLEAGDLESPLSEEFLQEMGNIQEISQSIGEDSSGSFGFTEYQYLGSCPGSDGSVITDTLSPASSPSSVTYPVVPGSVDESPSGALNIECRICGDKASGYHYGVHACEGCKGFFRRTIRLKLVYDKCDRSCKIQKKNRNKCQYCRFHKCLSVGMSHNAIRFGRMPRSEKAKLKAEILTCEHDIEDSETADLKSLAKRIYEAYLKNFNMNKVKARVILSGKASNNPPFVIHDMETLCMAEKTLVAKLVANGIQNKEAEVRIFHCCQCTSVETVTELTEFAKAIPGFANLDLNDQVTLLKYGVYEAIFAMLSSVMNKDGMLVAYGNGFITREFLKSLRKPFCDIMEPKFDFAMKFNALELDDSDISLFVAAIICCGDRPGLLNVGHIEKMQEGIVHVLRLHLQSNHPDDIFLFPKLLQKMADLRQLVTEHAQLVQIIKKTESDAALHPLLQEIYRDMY
compound,measurement,setting,value
CC(O)C(CO)NC(=O)C1CSSCC(NC(=O)C(N)Cc2ccccc2)C(=O)NC(Cc2ccccc2)C(=O)NC(Cc2c[nH]c3ccccc23)C(=O)NC(CCCCN)C(=O)NC(C(C)O)C(=O)N1 (stereo not given),Potency,[1],12.6 µM (active)
C[C@@H](O)[C@H]1C(=O)N2C(C(=O)O)=C(S[C@@H]3CN[C@H](C(=O)Nc4cccc(C(=O)O)c4)C3)[C@H](C)[C@H]12,Potency,[1],inactive
Nc1nc(Cl)nc2c1ncn2C1CC(O)C(CO)O1 (stereo not given),Potency,[2],inactive
same,Potency,[1],inactive
Nc1cccc(-c2csc(NC(=O)CCCCCCC(=O)NO)n2)c1,Potency,[2],inactive
c1ccc2scnc2c1,"activity change, negative = cytotoxicity",[3],-2.55% (inactive)
same,Potency,[4],inactive
same,"activity change, negative = cytotoxicity",[5],-4.16% (inactive)
same,"activity change, negative = cytotoxicity",[6],-5.46% (inactive)
same,outcome,[7],inactive
same,outcome,[8],inactive
same,outcome,[9],inactive
same,outcome,[10],inactive
same,outcome,[11],inactive
same,outcome,[12],inactive
same,outcome,[13],inactive
same,outcome,[14],inactive
same,max response,[15],-9.8%
same,max response,[16],-2.82% (inactive)
same,activation,[17],-0.642% (inactive)
same,max response,[18],-3.74% (inactive)
same,max response,[19],11.2% (inactive)
same,Potency,[20],inactive
same,Potency,[2],inactive
same,Potency,[1],inactive
Cn1c(=O)cc(N2CCC[C@@H](N)C2)n(Cc2cc(F)ccc2C#N)c1=O,Potency,[1],inactive
Cc1cccc(O)c1,max response,[15],-8.57% and -4.8%
same,max response,[16],-27.1% (inactive) and -3.41% (inactive)
same,activation,[17],3.54% (inactive) and 0.802% (inactive)
same,max response,[18],-4.41% (inactive) and -2.22% (inactive)
same,max response,[19],-15.7% (inactive) and -2.81% (inactive)
same,Potency,[20],inactive
same,Potency,[2],inactive
CCCCCCCCCCCCC[N+](C)(C)Cc1ccccc1,Potency,[2],inactive
same,Potency,[1],inactive
O=S(=O)(O)c1ccccc1,"activity change, negative = cytotoxicity",[3],-0.532% (inactive)
same,Potency,[4],inactive
same,"activity change, negative = cytotoxicity",[5],-1.46% (inactive)
same,"activity change, negative = cytotoxicity",[6],0.153% (inactive)
same,outcome,[7],inactive
same,outcome,[8],inactive
same,outcome,[9],inactive
same,outcome,[10],inactive
same,outcome,[11],inactive
same,outcome,[12],inactive
same,outcome,[13],inactive
same,outcome,[14],inactive
same,max response,[15],5.99%
same,max response,[16],-0.701% (inactive)
same,activation,[17],-0.565% (inactive)
same,max response,[18],-0.704% (inactive)
same,max response,[19],8.35% (inactive)
same,Potency,[20],inactive
same,Potency,[2],inactive
same,Potency,[1],inactive
CCC(C)CCCCC(=O)NC(CCN)C(=O)NC(C(=O)NC(CCN)C(=O)NC1CCNC(=O)C(C(C)O)NC(=O)C(CCN)NC(=O)C(CCN)NC(=O)C(CC(C)C)NC(=O)C(Cc2ccccc2)NC(=O)C(CCN)NC1=O)C(C)O (stereo not given) ({Octanoyl(6-Me)}-[Dab]T[Dab][Dab][Dab]FL[Dab][Dab]T; lactam 4-C; configuration not given here),Potency,[2],inactive
same,Potency,[1],inactive
Nc1nc(-c2ccc(Cl)c(Cl)c2)c(-c2ccncc2)s1,Potency,[2],inactive
N[C@@H](C(=O)N[C@@H]1C(=O)N2C(C(=O)O)=C(Cl)CC[C@H]12)c1ccccc1,Potency,[2],inactive
same,Potency,[1],inactive
